About 83,000 compounds went through this panel and 20% of them were active in at least one assay; those are over-represented in the sample as a whole.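 96-well plates, one dose, 48 hours. Percent growth reported; active if below 10.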 Unmarked numbers belong to inactive results. Activity calls are given as the source filed them.

Test systems include HCT-15 colon; HT29 colon; SNB-75 CNS; SNB-19 CNS; U251 CNS; PC-3 prostate; SK-MEL-5 melanoma; UACC-62 melanoma; LOX IMVI melanoma; SK-MEL-28 melanoma; SK-MEL-2 melanoma; EKVX NSCLC; SN12C renal; UO-31 renal; TK-10 renal; ACHN renal; CAKI-1 renal; A498 renal; CCRF-CEM leukemia; MOLT-4 leukemia.
Holding throughout (assay): NCI-60 one-dose screen, 48 h (100 = growth as untreated, 0 = no growth, -100 = all killed)
Common to all, as to conditions: 10 µM

For the compound `CC(=C(c1ccc(OCCN2CCCCCC2)cc1)c1ccc(OCCN2CCCCCC2)cc1)c1ccc(Cl)cc1`, the growth with HCT-15 colon was -76% (active); in the test with HT29 colon, -94.8% (active); in the test with SNB-75 CNS, -97.2% (active); in the test with SNB-19 CNS it was -99.2% (active); in the test on U251 CNS, -100% (active); in the test on PC-3 prostate it was -83.3% (active). For the same compound, the growth in the test with SK-MEL-5 melanoma is -100% (active); in the test with UACC-62 melanoma, -98.3% (active); in the test on LOX IMVI melanoma it was -100% (active); in the test with SK-MEL-28 melanoma, -98.5% (active); with SK-MEL-2 melanoma, -91.7% (active); in the test with EKVX NSCLC it was -89.3% (active). Further, the growth in the test on SN12C renal was -92.4% (active); in the test with UO-31 renal, -100% (active); in the test on TK-10 renal, -98% (active); in the test on ACHN renal, -100% (active); in the test on CAKI-1 renal, -100% (active); in the test with A498 renal it was -90.9% (active). Also, the growth with CCRF-CEM leukemia is -61.5% (active).

In the case of `O=C(c1ccc(Cl)cc1)C1[C@H](c2ccccc2Br)[C@@H](c2ccccc2)NC12C(=O)Nc1ccc(Cl)cc12` (stereo partly drawn), the growth in the test with HCT-15 colon was 8.84% (active); in the test with HT29 colon, -14.6% (active); in the test on SNB-75 CNS, 36.5%; in the test on SNB-19 CNS, 33.6%; with U251 CNS, 6.14% (active); in the test on PC-3 prostate, 38.1%. Further, the growth in the test with SK-MEL-5 melanoma was 15.9%; in the test with UACC-62 melanoma, 22%; in the test on LOX IMVI melanoma, -91% (active); in the test on SK-MEL-28 melanoma, 55.4%; with SK-MEL-2 melanoma, 13.8%; in the test with EKVX NSCLC, 16.5%. In addition, the growth is -58.6% (active) in the test with SN12C renal; 16.5% with UO-31 renal; 42.5% in the test on TK-10 renal; 9.92% (active) in the test on ACHN renal; 8.98% (active) in the test on CAKI-1 renal; 72.4% in the test on A498 renal. Further, the growth is 18.8% in the test with CCRF-CEM leukemia and 18% with MOLT-4 leukemia.

In the case of `COc1ccc2[nH]c(O)c(N=NC(=O)c3cc(-c4ccc(C)cc4)nc4ccccc34)c2c1`, the growth in the test with HCT-15 colon was 62.8%; in the test with HT29 colon it was 113%; in the test with SNB-75 CNS, 95.4%; in the test with SNB-19 CNS, 95.1%; in the test with U251 CNS it was 88.5%; with PC-3 prostate, 93.6%. The growth in the test with SK-MEL-5 melanoma was 94.6%; with UACC-62 melanoma, 96.5%; in the test on LOX IMVI melanoma, 83.5%; with SK-MEL-28 melanoma, 97.5%; in the test on SK-MEL-2 melanoma, 111%; in the test with EKVX NSCLC, 97.6%. Further, the growth is 92.1% in the test on SN12C renal; 69.9% in the test with UO-31 renal; 117% with TK-10 renal; 81% in the test with ACHN renal; 95.5% with CAKI-1 renal; 126% with A498 renal. Moreover, the growth with CCRF-CEM leukemia is 52.1%.

On to `CC(C)C1=C[C@@]23CC[C@@H]4[C@](C)(CCC[C@]4(C)C(=O)NCc4ccccc4)[C@H]2C[C@@H]1[C@H]1C(=O)CCC(=O)[C@H]13`, for which the growth with HCT-15 colon is 56%; with HT29 colon, 81.7%; in the test on SNB-75 CNS, 80.8%; with SNB-19 CNS, 83.2%; with U251 CNS, 67%; with PC-3 prostate, 36.9%. Further, the growth with SK-MEL-5 melanoma is 69.3%; in the test on UACC-62 melanoma, 59.6%; with LOX IMVI melanoma, 27%; with SK-MEL-28 melanoma, 68.6%; with SK-MEL-2 melanoma, 99.2%; in the test on EKVX NSCLC, 49.8%. Further, the growth in the test with SN12C renal was 83.4%; in the test on UO-31 renal, 48.1%; with TK-10 renal it was 96.9%; with ACHN renal, 70.7%; in the test with CAKI-1 renal, 88.7%; in the test with A498 renal it was 97.8%. The growth in the test on CCRF-CEM leukemia is 9.73% (active); with MOLT-4 leukemia it was 16.2%.

Regarding `COc1ccc(C2N(c3ccc(Br)cc3)N=C(C(C)=O)N2[C@H]2[C@H](OC(C)=O)O[C@H](COC(C)=O)[C@@H](OC(C)=O)[C@@H]2OC(C)=O)cc1` (stereo partly drawn), the growth was 61.4% in the test with HCT-15 colon; 75.2% in the test on HT29 colon; 74.7% with SNB-75 CNS; 78.2% with SNB-19 CNS; 74.8% in the test on U251 CNS; 43.2% in the test on PC-3 prostate. Moreover, the growth with SK-MEL-5 melanoma was 77.7%; in the test on UACC-62 melanoma it was 56.9%; with LOX IMVI melanoma, 71.1%; in the test with SK-MEL-28 melanoma it was 86.4%; in the test with SK-MEL-2 melanoma it was 77.9%; with EKVX NSCLC, 59.4%. The growth in the test on SN12C renal is 79.7%; in the test on UO-31 renal, 44.5%; with TK-10 renal it was 68.9%; in the test on ACHN renal, 61.1%; in the test on CAKI-1 renal it was 70.8%; in the test with A498 renal it was 61.3%. The growth in the test with CCRF-CEM leukemia was 78.8%; with MOLT-4 leukemia, 54.6%.

Consider `Cc1cc(=O)oc2cc(OCCCCOc3ccc(/C=C/C(=O)Nc4ccccc4[N+](=O)[O-])cc3)ccc12`, for which the growth with HCT-15 colon was 104%; with HT29 colon it was 117%; in the test with SNB-75 CNS, 103%; in the test with SNB-19 CNS, 97.8%; in the test with U251 CNS, 106%; in the test with PC-3 prostate, 109%. Moreover, the growth with SK-MEL-5 melanoma is 102%; in the test with UACC-62 melanoma, 94.9%; in the test on LOX IMVI melanoma, 107%; in the test on SK-MEL-28 melanoma it was 103%; with SK-MEL-2 melanoma, 117%; with EKVX NSCLC, 105%. Besides, the growth in the test with SN12C renal is 100%; with UO-31 renal, 90.6%; in the test with TK-10 renal, 104%; in the test with ACHN renal, 108%; with CAKI-1 renal, 100%; in the test on A498 renal, 127%. The growth is 99.8% in the test with CCRF-CEM leukemia and 108% with MOLT-4 leukemia.

As for `COC1=C[C@@]23CCC(=O)N2CCc2cc4c(cc2[C@H]3[C@H]1OC(=O)C(C)(C)O)OCO4`, the growth is 97.5% in the test with HCT-15 colon; 106% in the test with HT29 colon; 74.1% with SNB-75 CNS; 94.1% in the test with SNB-19 CNS; 104% in the test with U251 CNS; 92.1% with PC-3 prostate. The growth was 99.3% in the test on SK-MEL-5 melanoma; 89.1% in the test with UACC-62 melanoma; 96.6% in the test with LOX IMVI melanoma; 105% in the test on SK-MEL-28 melanoma; 104% with SK-MEL-2 melanoma; 97.2% in the test on EKVX NSCLC. Moreover, the growth in the test on SN12C renal was 96.5%; in the test with UO-31 renal, 87.5%; in the test on TK-10 renal it was 97.7%; with ACHN renal it was 103%; in the test with CAKI-1 renal it was 95.6%; with A498 renal it was 108%. The growth was 99.3% with CCRF-CEM leukemia and 86.7% in the test on MOLT-4 leukemia.

These data come from PubChem BioAssay (NCI).
